Screening data as filed in PubChem.
An excerpt weighted towards active compounds, which were near 11% of everything screened.
PI5P4Ka inh – inhibitors of human PI5P4K alpha | P48426 | PI5P4Kalpha enzyme, ADP-Glo luminescence, 60 min; active compounds read low | max response, % | 330,000 tested, 1.2% active | AID 652105; active = max response of -50% or lower; inconclusive = between -30% and -50%; inactive = -30% or higher; note: value at the top dose of about 77 µM; % is set by controls: 0 for no effect and ±100 for the full control effect
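Reactions run in 0.038 M HEPES pH 7.4, 0.28 mM EGTA, 0.1% CHAPS and 5% DMSO, with PI5P4Kalpha, substrate, compound and 5 microM ATP final, one hour at room temperature. Readout is ADP-Glo luminescence.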
HP1b binding inh – blocks HP1-beta chromodomain binding to methylated histone tails. P83916. AlphaScreen HP1-beta / biotin-H3K9me3 peptide binding. Potency, µM (doses to about 114 µM), without a hit: at the top dose activity change, negative = inhibition, most hits filed as inhibitors. 390,000 tested, 0.56% active; note: potency is the fitted concentration of half-maximal effect; nearly all actives have a fitted effect of over 70% in size
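HP1-beta protein (50 nM final) preincubated 30 min at room temperature with biotinylated H3(1-18)K9me3 peptide (50 nM) in PBS pH 7.4, 0.01% Tween-20, then compound added for 30 min. AlphaScreen streptavidin donor/nickel chelate acceptor beads (10 ug/mL final), 30 min dark, luminescence read.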
G9a inh – G9a (human) methyltransferase inhibition | Q96KQ7 | G9a H3K9 monomethylation, AlphaScreen, 2 h | Potency, µM (titrated, usually from 102 µM), inactives show top-dose activity, negative = inhibition, actives largely listed as inhibitors | 350,000 tested, 8.8% active; note: potency is the fitted concentration of half-maximal effect; % is set by controls: 0 for no effect and ±100 for the full control effect; nearly all actives have a fitted effect of over 75% in size
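Methyltransferase reactions run at room temperature for 2 h (20 nM enzyme, 500 nM biotin-H3K9 peptide, 20 uM SAM) after a 15 min compound preincubation; product detected by AlphaScreen beads and anti-H3K9me1 antibody.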
JMJD2A Tudor – inhibitors of human JMJD2A Tudor domain | O75164 | Potency, µM (series often up to 114 µM), without a hit: at the highest dose activity change, negative = inhibition, hits mostly inhibitors | AlphaScreen JMJD2A-Tudor / H3K4me3 peptide binding | 390,000 tested, 4.4% active | AID 504339; note: potency is the fitted concentration of half-maximal effect; % is set by controls: 0 for no effect and ±100 for the full control effect; nearly all actives have a fitted effect of over 50% in size
BAZ2B inh – blocks human BAZ2B; Q9UIF8; AlphaScreen BAZ2B-H3K14Ac peptide displacement; Potency, µM (titrated, usually from 114 µM), for inactives: at the top dose activity change, negative = inhibition, hits mostly inhibitors; 360,000 tested, 4.4% active; AID 504333; note: potency is the fitted concentration of half-maximal effect; % is set by controls: 0 for no effect and ±100 for the full control effect; nearly all actives have a fitted effect of over 60% in size
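Multi-concentration screen (max 110 uM) measuring displacement of acetylated histone H3 peptide from BAZ2B by AlphaScreen, using 50 nM protein, 50 nM peptide and 10 ug/mL streptavidin donor plus Ni-chelate acceptor beads.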
L3MBTL1 inh – L3MBTL1 (human) inhibition. Q9Y468. AlphaScreen L3MBTL1–H3K9me1 peptide binding. Potency, µM (highest dose often 57.1 µM), without a hit: top-dose activity, negative = inhibition, usual class: inhibitors. 230,000 tested, 0.66% active. AID 485360; note: potency is the fitted concentration of half-maximal effect; % is set by controls: 0 for no effect and ±100 for the full control effect; nearly all actives have a fitted effect of over 60% in size
Target sequence (Q9Y468 whole entry, looked up): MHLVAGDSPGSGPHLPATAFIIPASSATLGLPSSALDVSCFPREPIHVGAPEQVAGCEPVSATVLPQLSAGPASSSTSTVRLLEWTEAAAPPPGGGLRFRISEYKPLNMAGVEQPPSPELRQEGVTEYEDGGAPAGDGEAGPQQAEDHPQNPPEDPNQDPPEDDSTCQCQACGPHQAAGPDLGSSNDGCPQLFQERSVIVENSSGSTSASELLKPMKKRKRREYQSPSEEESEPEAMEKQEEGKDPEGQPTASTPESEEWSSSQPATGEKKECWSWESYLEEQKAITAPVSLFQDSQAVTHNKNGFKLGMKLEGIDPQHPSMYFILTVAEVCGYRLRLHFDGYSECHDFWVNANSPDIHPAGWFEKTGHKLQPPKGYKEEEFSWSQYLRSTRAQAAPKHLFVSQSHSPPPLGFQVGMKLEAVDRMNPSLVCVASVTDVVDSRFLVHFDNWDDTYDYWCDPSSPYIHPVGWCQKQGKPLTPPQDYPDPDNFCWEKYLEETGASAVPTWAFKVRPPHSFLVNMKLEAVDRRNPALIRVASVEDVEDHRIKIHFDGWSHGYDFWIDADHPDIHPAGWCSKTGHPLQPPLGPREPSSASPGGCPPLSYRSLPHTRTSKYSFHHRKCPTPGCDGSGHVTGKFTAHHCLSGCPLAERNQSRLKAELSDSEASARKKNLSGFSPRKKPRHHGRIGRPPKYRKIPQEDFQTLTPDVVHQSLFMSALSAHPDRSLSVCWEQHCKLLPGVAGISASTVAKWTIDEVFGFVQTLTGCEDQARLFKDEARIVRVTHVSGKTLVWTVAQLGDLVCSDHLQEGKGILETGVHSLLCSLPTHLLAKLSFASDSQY
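Displacement of a biotinylated histone H3(1-15) peptide monomethylated at Lys9 (75 nM) from L3MBTL1 (50 nM) was measured by AlphaScreen after a 30 min room-temperature compound incubation; cefsulodin titration served as intraplate control.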
* = called active by the depositor; ? = inconclusive; . = no result given; [ ] = remark or other dose. Unless noted, calls come from the whole dose curve; as a rule, active = well fitted inhibition curve with a large enough effect; inconclusive = small, poorly fitted or top-dose-only effect; inactive = no such curve, though single readings can be large or run the other way.

SMILES	PI5P4Ka inh	HP1b binding inh	G9a inh	JMJD2A Tudor	BAZ2B inh	L3MBTL1 inh
O=C(CSc1ccc2nnc(-c3cccnc3)n2n1)Nc1ccccc1	-15.6	40.8%	50.1µM*	-23.1%	-10.8%	.
COc1cccc(C(=O)O/N=C(\N)c2ccccn2)c1	-73.2*	26.4%	-6.0%[59 µM]	-11.9%	-28.0%	0.6%
O=C(O)CSc1nnc(CNc2ccc(Cl)cc2)n1Cc1ccccc1	-21.1	-2.4%	-32.6%[2.33 µM]	79.4µM*	?	.
COc1cc(/C=N/NC(=O)c2ccc(CSc3nncn3C)cc2)cc(OC)c1O	-3.7	9.0%	12.6µM*	-12.4%	-19.5%	-8.8%
COc1cccc(CN2CCN(C(c3ccccc3)c3ccccc3)CC2)c1O	2.1	?	.	50.1µM*	35.5µM*	-5.9%
CCOc1ccc(NCc2nnc(SCc3ccccc3Cl)n2-c2ccccc2)cc1	.	-49.5%	?	35.5µM*	20µM*	?
O=C(CNCc1cccc(Cl)c1)N1CCc2ccccc2C1	0.1	-37.0%	14.1µM*	20µM*	56.2µM*	.
O=C(CCCn1c(=O)c2sccc2n(Cc2ccc(Cl)cc2)c1=O)NCc1ccc2c(c1)OCO2	.	40.9%	8.8%[59 µM]	0.7%	-0.2%	.
O=C(O)CSc1ncnc2sc3c(c12)CCC3	-68.0*	36.2%	-17.1%	-23.6%	50.1µM*	-6.5%
NCc1ccccc1Sc1ccccc1CO	.	.	-28.4%[12.7 µM]	.	.	.
COc1ccc(OC)c(C2=Nn3c(nnc3-c3cccc(OC)c3OC)SC2)c1	.	.	.	-15.9%	.	.
C[C@H]1CNC(=O)C(=O)N1C[C@H](Cc1ccc(O)cc1)NC(=O)CC12CC3CC(CC(C3)C1)C2	-8.5	29.8%	70.8µM*	-14.0%	-2.4%	?
CCCCOC(=O)c1ccc(NC(=O)C2(c3cccs3)CCOCC2)cc1	.	55.0%	-2.0%[59 µM]	4.9%	18.5%	.
CCCCn1c(N)c(N(CCOC)C(=O)C(C)Oc2ccc(Cl)cc2)c(=O)[nH]c1=O (stereo not drawn)	-3.7	23.5%	?	-12.4%	-3.1%	-1.4%
CCCCNC(=O)c1cnn2c(C)c(Cc3c(F)cccc3Cl)c(C)nc12	.	88.0%	19.0%[59 µM]	0.3%	37.1%	.
Cc1ccc(CN=c2c([N+](=O)[O-])nn(-c3cccc(C)c3)n2O)cc1	3.0	?	-2.8%	35.5µM*	?	.
CCn1c(C(=O)N2CCC(C(=O)NCCCSC3CCCCC3)CC2)cc2sccc21	11.0	3.0%	39.8µM*	?	?	.
Cc1c(Cl)cccc1NC(=S)C(=C([O-])c1ccc(Cl)s1)[n+]1ccccc1	0.4	?	.	50.1µM*	.	.
O=S(=O)(c1ccccc1)N1CCN(c2nccc(-c3cccs3)n2)CC1	.	.	.	-5.4%	.	.
O=c1[nH]c2ccccc2n2c(=S)[nH]nc12	-17.2	-27.6%	.	3.55µM*	-15.0%	5.3%
CCOc1ccccc1NC(=O)COC(=O)c1cn(CC)c2nc(C)ccc2c1=O	.	10.9%	-5.2%[59 µM]	-11.6%	0.6%	.
O=C(NCCCn1ccnc1)C(=O)NCC1OCCCN1S(=O)(=O)c1ccc(F)cc1 (stereo not drawn)	3.0	15.1%	-4.1%	-33.0%	50.1µM*	?
COC(=O)c1[nH]c2cc(OC)c(OC)cc2c1/C=N/Nc1ccccc1	5.3	30.3%	35.5µM*	-6.0%	-10.3%	.
C/C(CC(=O)Nc1cccc2c1CCCC2)=N\NC(=O)c1ccccc1N	.	6.2%	9.8%[2.33 µM]	-20.9%	13.2%	-0.9%
Cc1c(NC(=S)N/N=C\c2ccccc2O)c(=O)n(-c2ccccc2)n1C	-5.6	37.9%	9.7%[59 µM]	39.8µM*	3.16µM*	?
Cc1cc(OCC(O)CN2CCN(c3ccccn3)CC2)cc(C)c1Cl (stereo not drawn)	4.0	-7.8%	44.7µM*	?	?	-1.7%
Cc1ccc(C)c(-n2cc(-c3ccc(Cl)cc3)nc2SCC(=O)NC2CCS(=O)(=O)C2)c1 (stereo not drawn)	5.6	-16.5%	44.7µM*	?	?	-18.1%
CC1CCCCN1Cc1nc2ccccc2c(=O)[nH]1 (stereo not drawn)	4.6	15.2%	5.2%[12.7 µM]	79.4µM*	-33.1%	2.0%
